Screen size: about 3,600 compounds; about 900 (25%) were called active. How the calls were made is not given here. Not all results are given here. Measured potencies and affinities stand elsewhere.
The compounds below were run against Protein Tat (Human immunodeficiency virus type 1 group M subtype B (isolate HXB2)) (UniProt P04608) (assay: inhibitors of Tat binding to TAR RNA, dose response, counter-screen for Vif-APOBEC3G degradation inhibitor project, biochemical, fluorescence polarization, FAM-labeled TAR RNA (AID 1117361)). Conditions: outcome: dose series up to 100 µM unless noted; series mostly up to 100 µM.

Compound | outcome
COc1ccccc1OCC(=O)NCC1CCCN(Cc2cnn(C(C)C)c2)C1 (stereo not given) | inactive
CCC(C)c1c(O)nc(SCC(=O)N2CCOCC2)[nH]c1=O (stereo not given) | inactive
CC1(C)CCC(=O)c2ccccc21 | inactive
O=C(Oc1ccccc1)c1cccc2cccnc12 | inactive
O=C(O)CCC(=O)N(Cc1cccs1)Cc1cccs1 | inactive
CC(C)Cn1c(CCC(=O)O)ccc1-c1cccs1 | inactive
CCc1ccc(-c2nc(SCC(=O)NC3CCS(=O)(=O)C3)n[nH]2)cc1 (stereo not given) | inactive
O=C(CNC(=O)Cn1cnc2sc3c(c2c1=O)CCCC3)NCc1ccccn1 | inactive
Cc1cc(NC(=O)c2cncc(Br)c2)no1 | inactive
O=C1c2ccccc2C(=O)N1OCCOCCOCCBr | inactive
O=C1CCC(CCC(=O)N2CCCC(C(=O)c3ccc4c5c(cccc35)CC4)C2)=NN1 (stereo not given) | inactive
CN(C)C(=O)c1ccc(COc2ccccc2Br)o1 | inactive
Cc1ccc(OCc2ccc(C(=O)NN)o2)cc1C | inactive
CCOC(=O)c1cc2c(c(CCO)n1)[C@H](CCO)N(S(=O)(=O)C(C)(C)C)C2 | inactive
O=C(Cc1cc(=O)[nH]c(=O)[nH]1)NCC1CCCO1 (stereo not given) | inactive
Cc1cccc(-n2c(N)cc(=O)nc2SCC(=O)NC2CCCCC2)c1 | inactive
COc1ccc(-n2c(Cc3cccn3C)nnc2SCC(=O)Nc2ccccc2)cc1 | inactive
COc1ccc(OC)c(NC(=O)CSc2nnc(CCCO)n2-c2ccccc2)c1 | inactive
O=C(CSc1nnc(-c2cccnc2)n1C1CCCCC1)NC1CCCCC1 | inactive
Cc1ccc(-n2c(SCC(=O)NCC3CCCO3)nc3c(c2=O)SCC3)cc1 (stereo not given) | inactive
N#Cc1ccccc1S(=O)(=O)N1CCN(C(=O)CN2CCCC2c2cccs2)CC1 (stereo not given) | inactive
COc1ccc(C(C)NC(=O)C2C(=O)NC3(C)CC2c2ccccc2O3)cc1 (stereo not given) | inactive

Compound | outcome
O=C(O/N=C\c1ccc(N2CCCCC2)c([N+](=O)[O-])c1)c1c(F)cccc1F | inactive
Nc1nc2n(n1)C(c1c(F)cccc1Cl)CC(c1ccc(F)cc1)N2 (stereo not given) | inactive
CCOC(=O)Cn1c(=O)c2c(nc3n2CCN3Cc2ccccc2)n(C)c1=O | inactive
O=C(Nc1ccccc1)c1ccc(S(=O)(=O)N(CCO)CCO)cc1 | inactive
COc1ccccc1NC(=O)C12CC3CC(C1)CC(c1ccc(C)cc1)(C3)C2 | inactive
COc1ccc(N=c2scc(-c3ccc(OC)cc3)n2CCO)cc1 | inactive
O=C(c1ccccc1Br)N1CCN(c2ccccc2)CC1 | inactive
COc1cc(OC)cc(C(=O)NNC(=O)c2ccccc2Br)c1 | inactive
CC1=CC(C)(C)n2c(O)c(N=NC(N)=S)c3c(C)c(C)cc1c32 | inactive
COc1ccccc1Oc1coc2cc(OC(=O)N3CCOCC3)ccc2c1=O | inactive
O=C(O)c1ccc(Sc2nnnn2-c2ccccc2)c([N+](=O)[O-])c1 | inactive
CCCCN(C)C(=O)c1cn(CC)c2ccc(S(=O)(=O)N(C)C)cc2c1=O | inactive
O=C(CCCc1c[nH]c2ccccc12)N1CCOCC1 | inactive
O=C(O)c1ccc(NS(=O)(=O)c2cccc(C(=O)Nc3ccc([N+](=O)[O-])cc3)c2)cc1 | inactive
COc1ccccc1C(=O)Nc1ccc(S(=O)(=O)Nc2cc(C)nc(C)n2)cc1 | inactive
CCn1c(C(=O)N2CCCC(C(=O)NCCc3ccc(C)cc3)C2)cc2sccc21 (stereo not given) | inactive
CC1(C)Oc2ccc(C(=O)NC3CCCC3)cc2N(CC(=O)NC2CCCC2)C1=O | inactive
O=C(NC1CCCC1)c1ccc(CNc2c(N3CCOCC3)c(=O)c2=O)cc1 | inactive
CCCNC(=O)c1cccc(Cn2nc(C)c(Br)c2C)c1 | inactive
CCCCOCCCNC(=O)c1ccc(OCC)cc1 | inactive
CCC(Nc1nc(-c2ccccc2)nc2ccccc12)C(=O)O (stereo not given) | inactive
Clc1ccc(Sc2oc(/C=N/n3cnnc3)cc2Br)cc1 | inactive

Compound | outcome
O=C1C(Cl)=C(Nc2ccc3cn[nH]c3c2)C(=O)c2ccccc21 | inactive
C/C(=N\NC(=O)C(C)Oc1ccc([N+](=O)[O-])cc1)c1ccccn1 (stereo not given) | inactive
COC(=O)C1=C(C)N(C)C(C)=C(C(=O)OC)C1c1ccc(F)c(Br)c1 | inactive
COc1cc(OC)cc(C(=O)NC2CCN(C(=O)N3c4ccccc4Sc4ccccc43)CC2)c1 | inactive
Nc1c(-c2ccccc2Cl)cnn1-c1cccc([N+](=O)[O-])c1 | inactive
COc1ccc(-c2[nH]c(-c3ccc(C)cc3)nc2SCC(=O)NCc2ccco2)cc1OC | inactive
COC(=O)Nc1sc2c(c1C(=O)NCc1ccco1)CCCC2 | inactive
O=C1CC(SC(=Nc2ccccc2)Nc2ccccc2)C(=O)N1c1ccc(Cl)cc1 (stereo not given) | inactive
O=C(NCc1ccc(F)cc1)C1CCCN(C(=O)Nc2ccccc2)C1 (stereo not given) | inactive
CCOC(=O)CC1COc2ccccc2N1C(=O)c1ccc(C)cc1 (stereo not given) | inactive
CS(=O)(=O)NCc1nnc(SCc2ccccc2C(F)(F)F)o1 | inactive
CSc1oc(-c2ccccc2)nc1S(=O)(=O)c1ccc(C)cc1 | inactive
Cc1ccc2c(c1)c1ccc3c(c1n2C)C(=O)C=CC3=O | inactive
COc1ccc2c(c1)c1ccc3c(c1n2C)C(=O)C=CC3=O | inactive
COc1cc2c(cc1NC(=O)COC(=O)Cn1cnc3ccccc31)oc1ccccc12 | inactive
CCOC(=O)C(CC(=O)O)=C(c1ccccc1)c1ccccc1 | inactive
CCOC(=O)CSc1nnc(-c2cccnc2)n1Cc1ccccc1 | inactive
CCc1cccc(NC(=O)CN(C)S(=O)(=O)c2cccc3nsnc23)c1 | inactive
O=C(OCc1c(Cl)cccc1Cl)c1cccnc1Cl | inactive
Cc1ccc(-c2csc(NC(=O)C3CC=CCC3C(=O)O)c2C(=O)OC(C)C)cc1 (stereo not given) | inactive
O=C(C1CCN(S(=O)(=O)N2CCC3(CC2)OCCO3)CC1)N1CCOCC1 | inactive
O=C(C1CCCO1)N1CCC(c2nc3ccccc3[nH]2)CC1 (stereo not given) | inactive

Compound | outcome
O=C(NCC1CC1)c1ccc2c3n(nc2c1)-c1ccccc1CO3 | inactive
O=C(NNC(=O)c1ccccc1O)c1cc2ccccc2o1 | inactive
COc1ccc(C(=O)NCc2cn3cccc(C)c3n2)cc1OC | inactive
COc1ccc(Cl)c(NCCC(=O)O)c1 | inactive
O=C(NCc1cccnc1)c1cc(S(=O)(=O)N2CCCCC2)ccc1Cl | inactive
NS(=O)(=O)c1ccc(NC(=O)COC(=O)c2cc(Cl)ccc2[N+](=O)[O-])cc1 | inactive
CC(=O)Nc1ccc(/C=N/Nc2ccc(C(=O)c3c(C)cc4ccccn34)cc2[N+](=O)[O-])cc1 | inactive
Clc1ccc(/C(Cc2nc3ccccc3[nH]2)=N\Nc2ccccc2)cc1 | inactive
Cc1c(Cl)cccc1NC(=O)CC(Cc1ccccc1)C(=O)O (stereo not given) | inactive
COC(=O)c1cc2c(ccn2-c2ccc(F)cc2)n1CC(C)C | inactive
CC1CCN(c2nc3ccc(C(=O)N4CCN(Cc5ccccc5)CC4)cc3s2)CC1 | inactive
CCOC(=O)CSc1nnc(CNC(=O)c2cccs2)n1-c1ccccc1 | inactive
O=C(COC(=O)c1ccc(O)cc1O)NNC(=O)c1cccs1 | inactive
COc1cccc(OC)c1OCCOCCn1cnc2ccccc2c1=O | inactive
COCC(=O)NCc1nc2ccccc2[nH]1 | inactive [at 50 µM]
COc1cccc(/C=N/NC(N)=S)c1OCc1ccccc1Cl | inactive
CCCNC(=O)COC(=O)c1ccccc1OCc1ccc(Cl)cc1 | inactive
Clc1ccc(CNc2ccc(CNc3ncn[nH]3)cc2)c(Cl)c1 | inactive
CCOC(=O)CSc1nnc(CNc2ccc(Cl)cc2)n1-c1ccccc1 | inactive
CCOc1cc(Cl)c(S(=O)(=O)NCc2ccccn2)cc1Cl | inactive
CCn1c(CNc2ccc(Cl)cc2)nnc1SCc1ccccc1 | inactive
CCc1ccc(N2C(=O)Cc3c2nc(N)c(C#N)c3N)cc1 | inactive

Compound | outcome
CCOC(=O)Cn1nc(-c2ccccc2)c2cnc3ccc(C)cc3c21 | inactive
O=C1CC(c2c(F)cccc2Cl)C2=C(COC2=O)N1 (stereo not given) | inactive
COc1cccc(CC(=O)N2CCCC(CO)(Cc3ccc(F)cc3F)C2)c1 (stereo not given) | inactive
Cc1ccc(C(=O)COC(=O)CNC(=O)C(c2ccccc2)c2ccccc2)cc1[N+](=O)[O-] | inactive
C=CCn1c(SCC(=O)c2c(N)n(C)c(=O)n(C)c2=O)nnc1-c1ccccc1F | inactive
O=c1c2c(-c3ccco3)csc2nc(SCc2cn3cccnc3n2)n1-c1ccccc1 | inactive
N#CCOC(=O)c1sccc1-n1cccc1 | inactive
O=C(CSc1nnc(-c2ccc(F)cc2)o1)Nc1ccc(S(=O)(=O)N2CCCC2)cc1 | inactive
Cc1nnc(NC(=O)c2ccc(C)c(S(=O)(=O)N3CCOCC3)c2)s1 | inactive
Cc1ccc(C(=O)Nc2cccc(C(=O)O)c2)cc1S(=O)(=O)N1CCOCC1 | inactive
N#CC(=C1SC=CS1)c1nc(-c2ccccc2)cs1 | inactive
CCOC(=O)C1CCN(c2ncnc3cc(OC)c(OC)cc23)CC1 | inactive
CCOC(=O)C1CCN(Cc2cnc(Oc3ccc(OC)cc3)s2)CC1 | inactive
CCOC(=O)CSc1nnc(-c2ccco2)n1C | inactive
CSc1ncccc1C(=O)OCC(=O)N1CCOCC1 | inactive
CCN(CC)c1ccc(N=Cc2ccc(N(CC)CC)cc2O)cc1 | inactive
CCOC(=O)C1C(=O)CC(C)(O)C(C(=O)OCC)C1c1cc(Br)ccc1OC (stereo not given) | inactive
COc1cccc(-c2nn3c(-c4ccccn4)nnc3s2)c1 | inactive
O=C(CSc1nnc(-c2cccnc2)n1Cc1ccco1)c1ccc(Br)cc1 | inactive
N#Cc1ccc(CSc2nnc(Cc3cccs3)n2Cc2ccco2)cc1 | inactive
O=C(CCCCn1c(=O)[nH]c2ccsc2c1=O)NCc1cccnc1 | inactive
COC(=O)c1cc(=O)nc2sc(-c3ccc(F)cc3)nn12 | inactive
